Compound activity from PubChem.
DRD3 agonist = D3 dopamine receptor (human) agonism. P35462. D3R DiscoveRx beta-arrestin cells, luminescence, 90 min. 0.58% of 410,000 active. max activation, %; in the data active means max activation above about 30%; further: 0% is about no effect
Target sequence (P35462 whole entry, looked up): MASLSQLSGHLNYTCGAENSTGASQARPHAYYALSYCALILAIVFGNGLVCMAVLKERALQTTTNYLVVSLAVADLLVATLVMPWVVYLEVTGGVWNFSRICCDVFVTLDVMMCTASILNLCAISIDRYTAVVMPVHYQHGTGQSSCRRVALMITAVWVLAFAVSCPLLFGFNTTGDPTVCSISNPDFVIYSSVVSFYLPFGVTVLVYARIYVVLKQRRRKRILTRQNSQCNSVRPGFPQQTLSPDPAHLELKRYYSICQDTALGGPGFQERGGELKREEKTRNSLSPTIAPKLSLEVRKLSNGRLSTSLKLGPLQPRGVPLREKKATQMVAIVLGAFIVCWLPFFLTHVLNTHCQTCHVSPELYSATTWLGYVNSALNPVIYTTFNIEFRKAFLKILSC
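Agonist mode: compounds and dopamine controls were applied to plated cells for 90 min at 37 degrees C after an overnight attachment at 1500 cells/well. Luminescent read-out followed 30 - 60 minutes at room temperature with DiscoveRx detection reagent.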
D1 potentiator = potentiators of human D1 dopamine receptor; P21728; HEK293 TREx D1 cells, calcium flux, dopamine EC20 potentiation; AID 504651; 0.036% of 360,000 active; potentiation, % at 10 µM; in the data active means potentiation above about 30%; further: 0% is about no effect
DRD3 antagonist = antagonists of human D3 dopamine receptor | P35462 | D3R cells, DiscoveRx beta-arrestin luminescence, antagonist mode; hits give low values | max response, negative = inhibition, % | 2.5% of 360,000 active | AID 652054; in the data active means max response below about -50%; inconclusive means no clear call, values can overlap the other calls; further: on the % scale 0 is the no-effect control and ±100 the full control effect
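Cells plated overnight at 1500 cells/well, then exposed to library compounds with dopamine controls for 90 minutes at 37 degrees C. DiscoveRx reagent added for 30–60 minutes at room temperature; luminescence read, quantitative HTS format.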
D1 ag = activates the human D1 dopamine receptor; AID 504660; activation, % at 2 µM; HEK293 T-REx D1 cells, calcium flux, agonist mode; 1% of 360,000 active; in the data active means activation above about 30%; further: 0% is about no effect
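Tetracycline-induced HEK293 TREx D1 cells, force-coupled to calcium signalling, were dye-loaded with a no-wash calcium kit. Compound was pin-added after a 10 s baseline. Fluorescence was read kinetically at 1 cycle/s for 180 s, with calcium rises flagged as agonism.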
D1 antag = human D1 dopamine receptor antagonism. HEK293 TREx D1 cells, calcium flux, dopamine EC80; hits give low values. AID 504652. 3.2% of 360,000 active. activity change, negative = inhibition, % at 10 µM; in the data active means activity change below about -30%; further: on the % scale 0 is the no-effect control and ±100 the full control effect
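Allosteric or orthosteric antagonism assessed as attenuation of the calcium response to EC80 dopamine, added 180 s after compound, in induced HEK293 Trex D1 cells loaded with no-wash calcium dye.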
* hit, by the source's call; ? = inconclusive; . = no result given. In the library only some 6.1% were active in any assay of this set; here they are far more common.

SMILES	DRD3 agonist	D1 potentiator	DRD3 antagonist	D1 ag	D1 antag
O=C1c2ccccc2-c2onc3ccc(Oc4ccccc4)c1c23	-9.4	21.1	-116.3*	10.5	96.9
CCOC(=O)c1[nH]c(C)c(CCC(=O)Nc2ccc(C(C)=O)cc2)c1C	-3.9	-3.4	.	-0.7	-7.4
Cc1cc(=O)oc2cc(OCC(=O)N3c4ccccc4CC3C)ccc12 (centres undefined)	-2.2	0.7	7.3	-0.4	1.8
O=C(Nc1ccc(F)cc1)C1CCC(N2C(=O)c3ccccc3C2=O)CC1 (centres undefined)	-13.1	0.2	-20.3	6.7	-30.2*
O=C(O)c1ccc(N=NNc2cccc([N+](=O)[O-])c2)cc1	-7.7	-0.7	-21.6	1.1	11.7
CCOC(=O)N1CCN(CC(O)c2ccc3c(c2)CCN3)CC1 (centres undefined)	-0.9	1.4	-3.7	1.1	-3.3
COc1ccc(-c2nc(CN3CCC(c4ccccc4)CC3)c(C)o2)cc1OC	-20.3	-4.5	-0.6	-0.6	4.4
COc1ccc(F)cc1C(=O)C1CCCN(Cc2c(C)n(C)n(-c3ccccc3)c2=O)C1 (centres undefined)	-19.8	-1.4	-55.3*	0.2	1.8
CCc1nn(CC(=O)NCCCN2CCOCC2)c(=O)c2cc3cc(F)ccc3n12	-7.5	-12.5	10.6	-0.4	-73.7*
CC(=O)Nc1ccc(NC(=O)C(NS(=O)(=O)c2cccc3nsnc23)C(C)C)cc1 (centres undefined)	1.9	-1.5	-2.2	1.3	30.0
N#Cc1cccc(S(=O)(=O)N2CCN(S(=O)(=O)c3ccc4c(c3)OCCO4)CC2)c1	.	-5.2	.	4.3	-0.1
CCn1cc(C(=O)NCc2ccccc2Cl)c(=O)c2cc(S(=O)(=O)N3CCc4ccccc4C3)ccc21	-8.4	1.1	.	0.6	8.7
CCC1CCCCN1C(=O)Cn1c(=O)cc(C(F)(F)F)c2c(C)nn(C)c21 (centres undefined)	-0.8	-6.2	.	1.4	-1.6
S=C(Nc1ccccc1Cl)N1CCN(c2ccccn2)CC1	10.1	-6.0	13.0	2.2	-31.6*
COc1ccc(OCC(O)CNCc2ccco2)cc1 (centres undefined)	-8.0	1.4	0.0	4.4	6.1
O=C1Nc2c(Br)cccc2C1=O	-40.5	.	-93.9*	.	.
CC(C)n1cc(CN2CCC(n3nccc3NC(=O)CCCc3ccccc3)CC2)cn1	-38.6	-7.2	-68.7*	1.1	-13.0
CCOc1ccc(CCNC(=O)c2nc(-c3cccc(F)c3)n3c2CCCCC3)cc1OCC	0.6	1.1	.	-0.5	-11.5
CCCOc1ccc(C(=O)OCC(=O)NCCc2ccc(OCC)c(OCC)c2)cc1OC	-0.1	0.2	18.1	1.3	5.4
CC1O[C@@H](OC2C(COC3OC(CO)C(O)[C@H](O)C3O)OC(OC3CC[C@]4(C)C(CC[C@@]5(C)[C@@H]4CC=C4[C@@H]6CC(C)(C)CC[C@]6(CO)C(O)C[C@]45C)C3(C)C)C(O)C2O)C(O)C(O)C1O (some centres undefined)	4.4	.	-2.5	.	.
CCCn1c(Cc2ccccc2)nnc1SC(C)C(=O)NC1CC1 (centres undefined)	3.1	-4.5	15.5	1.6	8.3
Cc1cc(/C=N/NC(N)=S)c(C)n1-c1ccc(Br)cc1	-13.3	-16.6	-67.2*	4.6	-49.5*
COC(=O)c1ccc(-c2noc(CN(C)CCC3CCCCO3)n2)cc1 (centres undefined)	9.8	-6.6	6.7	4.1	-60.6*
COc1ccc(NC(=O)CCCc2ccccc2)cc1OC	-1.0	-2.2	-19.4	0.9	6.6
NC(=O)CC(NC(=O)Cc1cccc2ccccc12)c1ccc(NC2CCCCCCC2)c([N+](=O)[O-])c1 (centres undefined)	-34.7	6.6	-61.2*	3.4	12.1
SMILES	DRD3 agonist	D1 potentiator	DRD3 antagonist	D1 ag	D1 antag
O=C(CC(Sc1ccc(Br)cc1)C(=O)O)c1ccc(F)cc1 (centres undefined)	-8.0	-0.9	?	0.4	-0.8
O=S(=O)(c1ccc(F)cc1)N1CCC(O)(c2ccc3c(c2)OCO3)CC1	-3.8	-1.5	10.3	6.6	-6.1
CCn1nc(C)cc1C(=O)N1CCCC(C(=O)c2ccc(Oc3ccccc3)cc2)C1 (centres undefined)	0.6	-0.7	14.1	5.2	-34.7*
Cc1cc(C)c(S(=O)(=O)NCc2ccc3c(c2)CCN3C(=O)c2ccccc2)c(C)c1	-3.2	-1.6	.	4.6	1.8
CC(N=C1NS(=O)(=O)c2ccccc21)C(=O)NCCCc1ccccc1 (centres undefined)	-17.3	3.1	-4.2	1.0	0.1
CCC(C)c1ccc(NC(=S)Nc2ccc(OC)c(OC)c2)cc1 (centres undefined)	4.8	-6.5	?	-2.3	-6.6
COc1cc(CN2CCC(C(=O)NC(c3ccc(-c4ccccc4)cc3)c3cnccn3)CC2)cc(OC)c1 (centres undefined)	-9.8	.	-53.6*	.	.
C/C=C(/C)C(=O)OC1CC(C)(C)C[C@H]2C3=CC[C@@H]4[C@@]5(C)CCC(O[C@@H]6O[C@@H](C(=O)O)[C@@H](O)C(O[C@@H]7OC[C@H](O)[C@@H](O)[C@@H]7O[C@@H]7OC(CO)C(O)[C@@H](O)[C@@H]7O)C6O[C@@H]6OC(CO)C(O)C(O)C6O)[C@@](C)(CO)[C@@H]5CC[C@]4(C)[C@]3(C)CC(O)[C@@]12CO (some centres undefined)	22.5	.	-22.9	.	.
CN(CC1CCN(CCc2cccc(C(F)(F)F)c2)CC1)C(=O)c1ccc(F)cc1	-23.8	0.3	-86.6*	0.8	3.2
Cc1cc(Cl)ccc1NC(=O)CN1CCC(C(O)(c2ccccc2)c2ccccc2)CC1	-7.3	4.2	-62.1*	3.0	-11.0
CCOC(=O)c1c(C)oc2ccc(OCc3cc(C(=O)OC)oc3C)cc12	32.9*	0.1	38.5	3.0	12.7
CCOc1ccc(OCC)c(Nc2nc3ccc(Cl)cc3n3cnnc23)c1	1.7	0.3	.	0.7	-36.5*
Cc1nc2scc(C)n2c(=O)c1S(=O)(=O)N1CCN(c2ccc([N+](=O)[O-])cc2)CC1	2.6	-6.5	6.6	0.3	-53.3*
C/C(=N\Nc1nc2ccccc2[nH]1)c1ccc(C)o1	-7.7	-8.6	11.1	3.0	-51.8*
Cc1cc(C)nc(NC(=O)c2ccc([N+](=O)[O-])c(C)c2)n1	2.2	-4.5	10.3	3.3	4.0
CCN(Cc1ccccc1)c1ccc(/C=C(\C#N)c2ccccn2)cc1	-23.2	10.3	-16.2	31.4*	11.5
CCCCN(CCCC)S(=O)(=O)c1ccc(C(=O)Nc2sc3c(c2C(N)=O)CCN(CC)C3)cc1	1.9	1.6	.	78.5*	6.1
CC(CN1CCCC1)OC(=O)c1ccc(Cl)cc1Cl (centres undefined)	-19.7	-1.9	-79.6*	4.1	2.5
CCOc1ccccc1NC(=O)COC(=O)c1cn(CC)c2nc(C)ccc2c1=O	0.3	-0.1	.	1.0	-0.1
CCCc1ccc(C(=O)NC(=O)c2ccccc2O)cc1	22.9	-5.0	4.3	21.5	-64.4*
Clc1ccc(CCNC(c2ccc(Cl)cc2)c2nnc(-c3ccccc3)o2)cc1 (centres undefined)	-11.1	-1.6	.	35.4*	8.7
CC1CN(c2ccccc2)c2nc3c(c(=O)[nH]c(=O)n3C)n2C1 (centres undefined)	-4.3	-8.7	-15.3	2.6	-8.3
COCCNc1nc(Oc2ccc(C(N)=O)cc2)c2sccc2n1	43.1*	.	-2.5	.	.
Cc1nc(CN(C)C(=O)C2CCC(=O)N(CCc3cccc(F)c3)C2)cs1 (centres undefined)	1.1	-8.3	6.0	3.5	0.2
CCOC(=O)N1CCN(C2CC(=O)N(c3ccc(Oc4ccccc4)cc3)C2=O)CC1 (centres undefined)	53.4*	-3.0	15.3	7.6	-8.7
Fc1ccc(CNc2nc(-c3ccc(Cl)cc3)cc(C(F)(F)F)n2)cc1	-15.1	1.6	.	26.1	-2.3
O=C(c1cccc([N+](=O)[O-])c1)N1CCN(C/C=C/c2ccccc2)CC1	31.5*	-8.6	-10.6	10.7	-15.5
Cc1ccc(S(=O)(=O)N(C)C)cc1NC(=O)Nc1ccccc1F	-14.6	-10.9	-13.7	4.6	-43.0*
